Measured values from PubChem BioAssay AID720617 (Broad Institute, 2013).
Results filed as inconclusive are left out. The source made the active and inactive calls.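 How the source made its calls: active means active at all three treatment times, each with half-maximal potency within twice the top valid dose, signal falling; inconclusive means treatment times disagree on the call; inactive means inactive at all three times, including opposite responses.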

Experiment: viability loss in CCRF-CEM T-lymphoblasts – cell-based, Alamar Blue fluorescence, several timepoints, dry powder, mechanism study for HRAS target identification, late-stage follow-up (AID 720617)
Details: activity change: measured here: 8 h treatment viability, at 35 µM, stronger effect = lower value

SMILES: Cc1onc(C(=O)N2CCN(C(c3ccncc3)c3ccncc3)CC2)c1[N+](=O)[O-]
- activity change: -0.515%
- outcome: inactive

SMILES: CCC(=O)N(c1ccc(OC)c(Cl)c1)C(C(=O)NCCc1ccccc1)c1cccs1 (centres undefined)
- activity change: 6.85%
- outcome: inactive
